This is an account of results in PubChem BioAssay.

The structures appear in SMILES notation. Activity calls are given as the source filed them. How the calls were made is not given here.

By inhibition is commonly meant the relative decrease from the control value, in per cent.

In the assay the target is Lethal factor (Bacillus anthracis) (UniProt P15917). Put plainly: Bacillus anthracis lethal factor inhibition, microsphere flow cytometry protease assay, validation at 10 µM (AID 588461). The note with it: multiplex microsphere protease cleavage assay, active compounds read high. On the technique in general: Flow cytometry measures light scatter and fluorescence of single cells or particles in a stream.
`C[C@@H]1C[C@H]2[C@@H]3CCC4=CC(=O)C=C[C@]4(C)[C@@]3(F)[C@@H](O)C[C@]2(C)[C@@]1(O)C(=O)COP(=O)(O)O`: the inhibition is 0.9% (inactive).

As to `CC1(C)CC(=O)C2=C(C1)c1c(ccc3ccccc13)NC2c1ccco1` (centres undefined), the inhibition was 3.8% (inactive).

For the compound `CN1CCc2cccc3c2[C@H]1Cc1ccc(O)c(O)c1-3`, the inhibition was -33.9% (inactive).

As to `CCN(CC)C(=O)c1sc(NC(=O)c2c(OC)cccc2OC)c(C#N)c1C`, the inhibition is 3.6% (inactive).

Regarding `O=C(O)CCNC(=O)c1ccccc1`, the inhibition is -7.3% (inactive).

Take `COc1ccc(C(=O)/C=C/c2ccc(OC(=O)c3cc(OC)c(OC)c(OC)c3)cc2)cc1`: the inhibition is -5% (inactive).

As to `O=C(Oc1ccccc1)Oc1ccc2c(c1)oc(=O)c1ccccc12`, the inhibition was 0.9% (inactive).

With `COc1ccc(OC)c(NC2=C(Cl)C(=O)N(Cc3ccccc3)C2=O)c1`, the inhibition is -12.4% (inactive).

Regarding `CC(C(=O)O)c1cccc(C(=O)c2ccccc2)c1` (centres undefined), the inhibition was 5.8% (inactive).

Turning to `CC(C)OC(=O)C(C)(C)Oc1ccc(C(=O)c2ccc(Cl)cc2)cc1`, the inhibition is -0.7% (inactive).

Regarding `Nc1nc2c(ncn2COCCO)c(=O)[nH]1`, the inhibition was 0.4% (inactive).

Take `Cc1cnc(NC(=O)C2=C(O)c3ccccc3S(=O)(=O)N2C)s1`: the inhibition was 1.4% (inactive).

`O=C1CC[C@@H](CN(Cc2ccccc2)Cc2cn[nH]c2-c2cc3ccccc3o2)N1`: the inhibition is -0.2% (inactive).

With `O=C1CC2(CCCC2)CC(=O)N1CCCCN1CCN(c2ncccn2)CC1`, the inhibition was 6.7% (inactive).

As for `CC[C@H](C)C(=O)O[C@H]1C[C@@H](C)C=C2C=C[C@H](C)[C@H](CC[C@@H]3C[C@@H](O)CC(=O)O3)[C@H]21`, the inhibition was 10.4% (inactive).

In the case of `COc1ccc(C(=O)C2CCCCC2=O)cc1` (centres undefined), the inhibition is -1.2% (inactive).

Take `CC(=O)N(CCC1(C(C)C)CCOC(C)(C)C1)Cc1ccco1` (centres undefined): the inhibition was 0.2% (inactive).

Take `Cc1[nH]nc(-c2ccc(O)cc2O)c1Oc1ccccc1`: the inhibition is -5.3% (inactive).

For the compound `CC(C)CN1CCN(Cc2ccc(C#CC(C)(C)O)cc2)CC1CCO` (centres undefined), the inhibition was -2.1% (inactive).

In the case of `CCN(CC)CCNC(=O)c1ccc(N)cc1`, the inhibition is 2.4% (inactive).

As to `O=C(c1ccc(Cl)cc1)C1CCCN(Cc2ccc(Oc3ncccn3)cc2)C1` (centres undefined), the inhibition is -3.2% (inactive).

On to `CN(C(=O)C(Cl)Cl)c1ccc(OC(=O)c2ccco2)cc1`, for which the inhibition was -0.8% (inactive).

For `CCOC(=O)Cc1c(C)nc(N)[nH]c1=O`, the inhibition was -3.1% (inactive).

With `CCCC(=O)Nc1ccc(OCC(O)CNC(C)C)c(C(C)=O)c1` (centres undefined), the inhibition was -26.9% (inactive).

For the compound `NCCCC(=O)O`, the inhibition is 0.3% (inactive).

As for `O=C(CNC(=O)OCc1ccccc1)NC1CCCCCC1`, the inhibition was -3.4% (inactive).

For the compound `CC(C)(C)c1ccc(C(O)CCCN2CCC(C(O)(c3ccccc3)c3ccccc3)CC2)cc1` (centres undefined), the inhibition was -3.6% (inactive).

Consider `CN(C)CCCN1c2ccccc2CCc2ccc(Cl)cc21`, for which the inhibition was -1.4% (inactive).

As to `C[C@H](CS)C(=O)N1CCC[C@H]1C(=O)O`, the inhibition was -1.8% (inactive).

On to `CN1CCc2cccc3c2[C@@H]1Cc1ccc(O)c(O)c1-3`, for which the inhibition is -53.3% (inactive).

On to `CCc1cccc2c1NC1(CCCC1)CC2C` (centres undefined), for which the inhibition was 167% (active).

As for `CC(C)NCC(O)COc1ccc(CC(N)=O)cc1` (centres undefined), the inhibition is -2.4% (inactive).

Turning to `COc1ccc(OC)c(-n2c(Cn3c(-c4ccccn4)nc4ccccc43)n[nH]c2=S)c1`, the inhibition is -0.7% (inactive).

With `Cc1nnc(SCC2=C(C(=O)O)N3C(=O)[C@@H](NC(=O)Cn4cnnn4)[C@H]3SC2)s1`, the inhibition was 0.6% (inactive).

On to `O=C1CCCN1C(=O)CCC(=O)N1CCCC1=O`, for which the inhibition was -2.8% (inactive).

In the case of `COc1cc(C(=O)NCCc2c[nH]c3ccccc23)ccc1OCc1c(C)noc1C`, the inhibition is 0.2% (inactive).

For `O=C1C=CC(=O)C(C2=C3C(=O)N(CCc4ccccc4)CC(=O)N3CCC2)=C1`, the inhibition is -4.9% (inactive).

Turning to `CCCCNc1cc(C(=O)O)cc(S(N)(=O)=O)c1Oc1ccccc1`, the inhibition was -3.2% (inactive).

Regarding `c1cc2c(cc1C1CCCCC1)c1c3n2CCN=C3CCC1`, the inhibition is -11.8% (inactive).
